Results published in publication PMC10812921, “Transcriptional Coactivator BOB1 (OBF1, OCA-B) Modulates the Specificity of DNA Recognition by the POU-Domain Factors OCT1 and OCT2 in a Monomeric Configuration”.

Each sequence was assayed against POU1 (OCT1 POU domain) (human, UniProt P14859 260-458) (assay: EMSA-SELEX-seq; no BOB1; 20 mM Tris-HCl pH 7.6, 140 mM NaCl, 10% glycerol, 0.5 mM EDTA, 0.05% Triton X-100, 0.1 mg/mL BSA, 0.1 mg/mL poly(dI-dC), 5 mM DTT, room temperature, 20 min; high values mean tight binding). Conditions: protein: recombinant; dsDNA, one strand shown.
Sequence of POU1 (OCT1 POU domain) (P14859 260-458): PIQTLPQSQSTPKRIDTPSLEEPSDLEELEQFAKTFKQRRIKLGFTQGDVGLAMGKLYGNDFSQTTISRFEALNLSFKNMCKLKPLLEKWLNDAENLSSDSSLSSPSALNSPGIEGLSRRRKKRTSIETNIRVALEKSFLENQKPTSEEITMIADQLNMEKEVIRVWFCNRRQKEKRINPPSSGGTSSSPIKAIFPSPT
In short: (§1)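 Binding preference is the percentage of sequenced 8-mers matching a motif pattern. Tagged POU-domain proteins expressed in E. coli BL21 were purified under denaturing conditions and renatured. For binding, 30 ng protein met 300 ng of a PCR-amplified double-stranded random 35-nt library, with or without 28 ng coactivator protein, in 20 μL Tris–HCl pH 7.6 binding buffer for 20 min at RT. Complex bands were cut from native 6% PAGE, eluted and PCR-amplified over four rounds, then Illumina-sequenced.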

Sequence | binding signal
AATACAAA | 0.134 % of ANNNNAAN 8-mers
ATCAAAAG | 0.045 % of ANNNNAAN 8-mers
ATAATAAG | 0.182 % of ANNNNAAN 8-mers
AGGCGAAC | 0.0183 % of ANNNNAAN 8-mers
ATTTAAAA | 0.303 % of ANNNNAAN 8-mers
AGACTAAC | 0.0153 % of ANNNNAAN 8-mers
AGGTCAAA | 0.0587 % of ANNNNAAN 8-mers
ATGTAAAG | 0.489 % of ANNNNAAN 8-mers
ACATTAAT | 0.165 % of ANNNNAAN 8-mers
AGTCGAAA | 0.0431 % of ANNNNAAN 8-mers
AATGTAAA | 0.614 % of ANNNNAAN 8-mers
ATATCAAC | 0.0481 % of ANNNNAAN 8-mers
AATCGAAT | 0.087 % of ANNNNAAN 8-mers
AATTGAAC | 0.0492 % of ANNNNAAN 8-mers
AAAAGAAA | 0.106 % of ANNNNAAN 8-mers
AAACTAAG | 0.0484 % of ANNNNAAN 8-mers
AGGAGAAC | 0.0275 % of ANNNNAAN 8-mers
ATCTTAAA | 0.0648 % of ANNNNAAN 8-mers
ATGTCAAA | 0.0744 % of ANNNNAAN 8-mers
AGGGTAAC | 0.0339 % of ANNNNAAN 8-mers

Sequence | binding signal
ATTTCAAC | 0.0416 % of ANNNNAAN 8-mers
ATTGCAAA | 0.202 % of ANNNNAAN 8-mers
AAGCGAAC | 0.0221 % of ANNNNAAN 8-mers
AGTCGAAC | 0.0221 % of ANNNNAAN 8-mers
AGGTGAAG | 0.04 % of ANNNNAAN 8-mers
ATACAAAC | 0.0648 % of ANNNNAAN 8-mers
AGGCAAAG | 0.146 % of ANNNNAAN 8-mers
AAATTAAG | 0.303 % of ANNNNAAN 8-mers
AGACAAAA | 0.0675 % of ANNNNAAN 8-mers
ACCGTAAA | 0.0244 % of ANNNNAAN 8-mers
AAGTGAAG | 0.0381 % of ANNNNAAN 8-mers
ACCAAAAG | 0.0236 % of ANNNNAAN 8-mers
AACGCAAT | 0.0347 % of ANNNNAAN 8-mers
ACACTAAA | 0.0256 % of ANNNNAAN 8-mers
AGGGGAAT | 0.11 % of ANNNNAAN 8-mers
AGGGCAAC | 0.0214 % of ANNNNAAN 8-mers
AATATAAT | 0.213 % of ANNNNAAN 8-mers
ATTTCAAG | 0.0542 % of ANNNNAAN 8-mers
AAGAGAAC | 0.0271 % of ANNNNAAN 8-mers

These sequences were tested against T1, POU2 (OCT2 POU domain) (human, UniProt P09086 175-386) in the same assay as above. Conditions: protein: recombinant; dsDNA, one strand shown.
T1 sequence: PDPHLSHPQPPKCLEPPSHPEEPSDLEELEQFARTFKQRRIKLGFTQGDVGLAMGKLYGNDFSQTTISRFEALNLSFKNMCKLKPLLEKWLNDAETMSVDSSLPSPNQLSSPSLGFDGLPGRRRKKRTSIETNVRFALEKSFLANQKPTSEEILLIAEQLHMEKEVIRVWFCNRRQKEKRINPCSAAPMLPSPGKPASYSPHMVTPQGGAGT
In short: as §1

Sequence | binding signal
AATACAAA | 0.108 % of ANNNNAAN 8-mers
ATCAAAAG | 0.0414 % of ANNNNAAN 8-mers
ATAATAAG | 0.258 % of ANNNNAAN 8-mers
AGGCGAAC | 0.0247 % of ANNNNAAN 8-mers
ATTTAAAA | 0.299 % of ANNNNAAN 8-mers
AGACTAAC | 0.0207 % of ANNNNAAN 8-mers
AGGTCAAA | 0.0403 % of ANNNNAAN 8-mers
ATGTAAAG | 0.393 % of ANNNNAAN 8-mers
ACATTAAT | 0.215 % of ANNNNAAN 8-mers
AGTCGAAA | 0.0414 % of ANNNNAAN 8-mers
AATGTAAA | 0.509 % of ANNNNAAN 8-mers
ATATCAAC | 0.0449 % of ANNNNAAN 8-mers
AATCGAAT | 0.0926 % of ANNNNAAN 8-mers
AATTGAAC | 0.0575 % of ANNNNAAN 8-mers
AAAAGAAA | 0.084 % of ANNNNAAN 8-mers
AAACTAAG | 0.0478 % of ANNNNAAN 8-mers
AGGAGAAC | 0.0363 % of ANNNNAAN 8-mers
ATCTTAAA | 0.0552 % of ANNNNAAN 8-mers
ATGTCAAA | 0.0673 % of ANNNNAAN 8-mers
AGGGTAAC | 0.0328 % of ANNNNAAN 8-mers

Sequence | binding signal
ATTTCAAC | 0.0414 % of ANNNNAAN 8-mers
ATTGCAAA | 0.167 % of ANNNNAAN 8-mers
AAGCGAAC | 0.0178 % of ANNNNAAN 8-mers
AGTCGAAC | 0.0224 % of ANNNNAAN 8-mers
AGGTGAAG | 0.0386 % of ANNNNAAN 8-mers
ATACAAAC | 0.0512 % of ANNNNAAN 8-mers
AGGCAAAG | 0.0783 % of ANNNNAAN 8-mers
AAATTAAG | 0.342 % of ANNNNAAN 8-mers
AGACAAAA | 0.0489 % of ANNNNAAN 8-mers
ACCGTAAA | 0.0253 % of ANNNNAAN 8-mers
AAGTGAAG | 0.0409 % of ANNNNAAN 8-mers
ACCAAAAG | 0.0196 % of ANNNNAAN 8-mers
AACGCAAT | 0.0351 % of ANNNNAAN 8-mers
ACACTAAA | 0.0293 % of ANNNNAAN 8-mers
AGGGGAAT | 0.121 % of ANNNNAAN 8-mers
AGGGCAAC | 0.0219 % of ANNNNAAN 8-mers
AATATAAT | 0.286 % of ANNNNAAN 8-mers
ATTTCAAG | 0.0495 % of ANNNNAAN 8-mers
AAGAGAAC | 0.0391 % of ANNNNAAN 8-mers

These sequences were tested against POU1 (OCT1 POU domain);BOB1 (OBF1, OCA-B) (human;human, UniProt P14859;Q16633 260-458;1-256, |) (assay: EMSA-SELEX-seq; with BOB1 (ternary complex band); 20 mM Tris-HCl pH 7.6, 140 mM NaCl, 10% glycerol, 0.5 mM EDTA, 0.05% Triton X-100, 0.1 mg/mL BSA, 0.1 mg/mL poly(dI-dC), 5 mM DTT, room temperature, 20 min; high values mean tight binding). Conditions: protein: recombinant;recombinant; copies: 1;1; dsDNA, one strand shown.
In short: as §1

Sequence | binding signal
AATACAAA | 0.148 % of ANNNNAAN 8-mers
ATCAAAAG | 0.0581 % of ANNNNAAN 8-mers
ATAATAAG | 0.094 % of ANNNNAAN 8-mers
AGGCGAAC | 0.0207 % of ANNNNAAN 8-mers
ATTTAAAA | 0.178 % of ANNNNAAN 8-mers
AGACTAAC | 0.0156 % of ANNNNAAN 8-mers
AGGTCAAA | 0.0632 % of ANNNNAAN 8-mers
ATGTAAAG | 0.489 % of ANNNNAAN 8-mers
ACATTAAT | 0.0777 % of ANNNNAAN 8-mers
AGTCGAAA | 0.0324 % of ANNNNAAN 8-mers
AATGTAAA | 0.547 % of ANNNNAAN 8-mers
ATATCAAC | 0.0367 % of ANNNNAAN 8-mers
AATCGAAT | 0.078 % of ANNNNAAN 8-mers
AATTGAAC | 0.0386 % of ANNNNAAN 8-mers
AAAAGAAA | 0.119 % of ANNNNAAN 8-mers
AAACTAAG | 0.0636 % of ANNNNAAN 8-mers
AGGAGAAC | 0.0261 % of ANNNNAAN 8-mers
ATCTTAAA | 0.0515 % of ANNNNAAN 8-mers
ATGTCAAA | 0.0745 % of ANNNNAAN 8-mers
AGGGTAAC | 0.0343 % of ANNNNAAN 8-mers

Sequence | binding signal
ATTTCAAC | 0.041 % of ANNNNAAN 8-mers
ATTGCAAA | 0.322 % of ANNNNAAN 8-mers
AAGCGAAC | 0.0176 % of ANNNNAAN 8-mers
AGTCGAAC | 0.0199 % of ANNNNAAN 8-mers
AGGTGAAG | 0.0339 % of ANNNNAAN 8-mers
ATACAAAC | 0.0819 % of ANNNNAAN 8-mers
AGGCAAAG | 0.258 % of ANNNNAAN 8-mers
AAATTAAG | 0.238 % of ANNNNAAN 8-mers
AGACAAAA | 0.0808 % of ANNNNAAN 8-mers
ACCGTAAA | 0.0226 % of ANNNNAAN 8-mers
AAGTGAAG | 0.0386 % of ANNNNAAN 8-mers
ACCAAAAG | 0.0273 % of ANNNNAAN 8-mers
AACGCAAT | 0.0242 % of ANNNNAAN 8-mers
ACACTAAA | 0.0273 % of ANNNNAAN 8-mers
AGGGGAAT | 0.089 % of ANNNNAAN 8-mers
AGGGCAAC | 0.0172 % of ANNNNAAN 8-mers
AATATAAT | 0.137 % of ANNNNAAN 8-mers
ATTTCAAG | 0.055 % of ANNNNAAN 8-mers
AAGAGAAC | 0.0285 % of ANNNNAAN 8-mers

The sequences below were run against T2, POU2 (OCT2 POU domain);BOB1 (OBF1, OCA-B) (human;human, UniProt P09086;Q16633 175-386;1-256, |) in the same assay as above. Conditions: protein: recombinant;recombinant; copies: 1;1; dsDNA, one strand shown.
T2 sequence 1: T1 sequence
T2 sequence 2: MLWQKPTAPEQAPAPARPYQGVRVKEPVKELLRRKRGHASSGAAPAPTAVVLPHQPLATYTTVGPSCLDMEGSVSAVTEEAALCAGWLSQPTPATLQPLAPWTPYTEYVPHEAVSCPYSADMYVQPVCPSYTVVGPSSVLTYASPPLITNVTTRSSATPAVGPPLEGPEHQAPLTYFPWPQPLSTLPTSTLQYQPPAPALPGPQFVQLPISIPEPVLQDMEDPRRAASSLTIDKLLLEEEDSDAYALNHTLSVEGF
In short: as §1

Sequence | binding signal
AATACAAA | 0.121 % of ANNNNAAN 8-mers
ATCAAAAG | 0.0388 % of ANNNNAAN 8-mers
ATAATAAG | 0.126 % of ANNNNAAN 8-mers
AGGCGAAC | 0.0305 % of ANNNNAAN 8-mers
ATTTAAAA | 0.137 % of ANNNNAAN 8-mers
AGACTAAC | 0.0198 % of ANNNNAAN 8-mers
AGGTCAAA | 0.0421 % of ANNNNAAN 8-mers
ATGTAAAG | 0.477 % of ANNNNAAN 8-mers
ACATTAAT | 0.102 % of ANNNNAAN 8-mers
AGTCGAAA | 0.0322 % of ANNNNAAN 8-mers
AATGTAAA | 0.552 % of ANNNNAAN 8-mers
ATATCAAC | 0.0471 % of ANNNNAAN 8-mers
AATCGAAT | 0.0916 % of ANNNNAAN 8-mers
AATTGAAC | 0.052 % of ANNNNAAN 8-mers
AAAAGAAA | 0.0702 % of ANNNNAAN 8-mers
AAACTAAG | 0.052 % of ANNNNAAN 8-mers
AGGAGAAC | 0.0149 % of ANNNNAAN 8-mers
ATCTTAAA | 0.0636 % of ANNNNAAN 8-mers
ATGTCAAA | 0.0652 % of ANNNNAAN 8-mers
AGGGTAAC | 0.0322 % of ANNNNAAN 8-mers

Sequence | binding signal
ATTTCAAC | 0.0429 % of ANNNNAAN 8-mers
ATTGCAAA | 0.324 % of ANNNNAAN 8-mers
AAGCGAAC | 0.0231 % of ANNNNAAN 8-mers
AGTCGAAC | 0.0239 % of ANNNNAAN 8-mers
AGGTGAAG | 0.0471 % of ANNNNAAN 8-mers
ATACAAAC | 0.0528 % of ANNNNAAN 8-mers
AGGCAAAG | 0.13 % of ANNNNAAN 8-mers
AAATTAAG | 0.319 % of ANNNNAAN 8-mers
AGACAAAA | 0.0322 % of ANNNNAAN 8-mers
ACCGTAAA | 0.0173 % of ANNNNAAN 8-mers
AAGTGAAG | 0.0454 % of ANNNNAAN 8-mers
ACCAAAAG | 0.019 % of ANNNNAAN 8-mers
AACGCAAT | 0.0314 % of ANNNNAAN 8-mers
ACACTAAA | 0.0173 % of ANNNNAAN 8-mers
AGGGGAAT | 0.11 % of ANNNNAAN 8-mers
AGGGCAAC | 0.0173 % of ANNNNAAN 8-mers
AATATAAT | 0.133 % of ANNNNAAN 8-mers
ATTTCAAG | 0.0561 % of ANNNNAAN 8-mers
AAGAGAAC | 0.0289 % of ANNNNAAN 8-mers
